CHX counter: counter-screen hit for Shiga toxin inhibitors, cycloheximide | cell reporter, cycloheximide protein synthesis inhibition counterscreen | max response, % | 12% of 300,000 active | AID 2314; in the data active = max response mostly above about 13%, no sharp cut-off; inactive = mostly below about 14%; also: read at 38.3 µM for the half of the compounds with a filed dose; 0% is about no effect
HCV inh: blocks hepatitis C virus; Huh7.5.1 HCVcc-Cre infection, luciferase reporter, 44 h; Potency, µM (titrated, usually from 41.8 µM), without a hit: at the highest dose activity change, negative = inhibition, most hits filed as inhibitors; 3.4% of 340,000 active; also: potency is read from the fitted curve at half-maximal effect; % is scaled to controls: 0 for no effect and ±100 for the full control effect
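Compounds are dispensed onto cells plated 4 h earlier at 1,000 per well, with HCVcc-Cre virus (about 0.5 moi) added next. Following 44 h of culture, luminescent signal is measured for 15 sec after 15 min with substrate at room temperature.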
Pf growth 96h: P. falciparum growth inhibition at 96 hours | P. falciparum luciferase reporter growth, 96 h | Potency, µM (highest dose often 28.7 µM), for inactives: at the top dose activity change, negative = inhibition, hits mostly inhibitors | 6.9% of 320,000 active | AID 504834; also: potency is read from the fitted curve at half-maximal effect; % is scaled to controls: 0 for no effect and ±100 for the full control effect
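Luminescence readout: decreased luciferase signal marks inhibited growth of reporter-expressing P. falciparum in infected red cells (2% hematocrit, 0.05% parasitemia final), exposed to compound two generations (96 h, 37 C, 5% CO2).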
Shiga inhibitor: blocks Shiga toxin action in Vero cells | AID 2315 | 9.2% of 290,000 active | inhibition, % at 38.7 µM | Vero cells, Shiga toxin protein synthesis inhibition reporter; in the data active = inhibition mostly above about 28%, no sharp cut-off; inactive = mostly below about 43%; also: 0% is about no effect
HCMV inh: human cytomegalovirus inhibition | HFF cells, HCMV-luciferase reporter, 72 h; hits give low values | activity change, negative = inhibition, % at 57.5 µM | 4.5% of 410,000 active; in the data active = activity change below about -60%; inconclusive = no clear call, values can overlap the other calls; inactive = above about -39%; also: % is scaled to controls: 0 for no effect and ±100 for the full control effect
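Two-dose cell screen: HFF monolayers treated with compounds and infected with luciferase-expressing HCMV at 1 PFU/cell, 72 h at 37C, then lysed for luciferase measurement.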
Pf growth 48h: P. falciparum growth inhibition at 48 hours (one generation); 5.9% of 310,000 active; Potency, µM (doses to about 28.7 µM), for inactives: at the top dose activity change, negative = inhibition, hits mostly inhibitors; P. falciparum luciferase growth in erythrocytes, 48 h; also: potency is read from the fitted curve at half-maximal effect; % is scaled to controls: 0 for no effect and ±100 for the full control effect
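Cell-based growth assay: transgenic P. falciparum expressing firefly luciferase, cultured in red cells within RPMI 1640 containing 0.5% w/v Albumax, 24 mM bicarbonate and gentamycin. A drop in luciferase activity indicates inhibition.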
* hit, by the source's call; i = inactive; ? = inconclusive; · = no result given; [ ] = remark or other dose. This is a sample that favours compounds with a hit; in the whole collection about 21% have one here. Unless noted, calls follow the shape of the dose curve; as a rule, active = well fitted inhibition curve with a large enough effect; inconclusive = small, poorly fitted or top-dose-only effect, or another doubt; inactive = no such curve, though single readings can be large or run the other way.

SMILES	CHX counter	HCV inh	Pf growth 96h	Shiga inhibitor	HCMV inh	Pf growth 48h
O=C(Cc1ccc(NC2=NC3CS(=O)(=O)CC3S2)cc1)NCCc1ccccc1 (stereo not drawn)	1	16%	?	-5	44	2%
CC1(C)Oc2ccc3ccc(=O)oc3c2/C(=C/NCCN/C=C2\C(=O)C(C)(C)Oc3ccc4ccc(=O)oc4c32)C1=O	-5	·	?	1	·	·
Cc1ccc(NC(=O)CSCC(=O)Nc2ccc(N3CCOCC3)c(Cl)c2)cc1	1	-10%	-26%	41	1	?
Cc1nc2cccc(C(=O)Oc3ccc([N+](=O)[O-])cc3)c2o1	4	12%	102%	-5	54	19%
FC(F)(F)c1cnc2c(-c3ccccc3)n[nH]c2c1	29*	-28%	78%	83*	-10	80%
Oc1c(CN2CCCCC2)cc(Br)c2cccnc12	-2	?	?	-8	-102*	2.6µM*
Cc1ccc(Cn2c(/C=C/c3ccco3)nc3ccccc32)cc1	103*	34%	?	161*	19	-13%
Cc1ccc(NC(=O)C(=O)NCCc2csc3nc(-c4ccccc4C)nn23)cc1Cl	·	·	·	·	17	·
Cc1ccc(Cn2ccc(NC(=O)c3cc(-c4ccc(F)cc4)on3)n2)cc1	5	14%	3.3µM*	-2	-9	-21%
O=C(Nc1ccon1)Nc1ccc(F)cc1F	10	3%	84%	52	?	1%
CN(C)S(=O)(=O)c1ccc(S(=O)(=O)N(CC(=O)Nc2ccccc2)CC2CCCO2)cc1 (stereo not drawn)	4	6%	12µM*	18	-15	-11%
COc1ccc(OC)c(NC(=O)c2nc(S(=O)(=O)Cc3ccc(F)cc3)ncc2Cl)c1	·	·	·	·	-97*	·
COc1cccc(-c2ncc3ccccc3c2COC(=O)c2ccc(C(F)(F)F)cc2)c1	·	16%	2.9µM*	·	-16	?
CCCCOc1ccc(NC(=O)Cn2nnnc2-c2ccccc2F)cc1	·	·	·	·	10	·
COc1ccc(NC(=O)NN2CCOCC2)cc1OC	8	-1%	-1%	-6	36	10%
Cc1cc(N2CCN(c3nc(-c4ccc([N+](=O)[O-])cc4)cs3)CC2)c2ccccc2n1	-6	6.3µM*	26%	-6	-23	?
O=C(CSc1nc2c(c(=O)[nH]1)CCCC2)Nc1ccccc1C(F)(F)F	·	·	·	·	-8	·
O=C(/C=C/c1ccco1)NC(=S)Nc1ccc(Cl)cn1	29	18%	·	88*	-19	10%
C=C1[C@H](C)CN(S(=O)C(C)(C)C)[C@H]1CCO (stereo partly drawn)	·	·	·	·	-5	·
O=C(COc1ccccc1)Nc1c(C(=O)N2CCC(N3CCCCC3)CC2)oc2ccccc12	-3	-26%	-11%	-3	-70*	?
COc1ccc(OC)c(NC(=O)c2cc(S(=O)(=O)NCc3ccco3)ccc2F)c1	47*	25µM*	1.2µM*	58*	-23	0%
O=C(/C=C/c1ccccc1)Nn1cnnc1	-3	-4%	15µM*	-26	-1	31%
CCc1ccc(/C=C\C(=O)N2CCc3ccccc3C2)cc1	13*	-10%	48%	43*	24	36%
C=C(Cl)COC(=O)[C@H]1C2C=CC(C2)C1C(=O)O (stereo partly drawn)	-1	3%	15%[5.75 µM]	12	-28	3%
Cc1ccc2c(CN3CCN(Cc4ccccc4)CC3)cc(=O)oc2c1C	-4	-20%	?	4	22	0%
SMILES	CHX counter	HCV inh	Pf growth 96h	Shiga inhibitor	HCMV inh	Pf growth 48h
COc1ccc(N(CC(=O)Nc2ccc3c(c2)OCO3)S(=O)(=O)c2ccccc2)cc1OC	-1	?	?	3	-21	2.9µM*
COc1ccc(S(=O)(=O)NCCS(=O)(=O)N2CCN(c3ccccc3F)CC2)cc1	·	·	·	·	-13	·
CCOc1ccccc1NC(=O)c1nc(S(=O)(=O)Cc2ccccc2)ncc1Cl	3	?	?	1	-109*	0%
Cc1c(C(=O)Oc2cccc3ccccc23)cnn1-c1ccccc1	45*	?	·	151*	-11	58%
CCc1nccn1CCC(=O)N1CCCC(N2CCN(c3cccc(Cl)c3)CC2)C1 (stereo not drawn)	31*	?	37%	49*	20	-12%
CCOc1ccccc1N(C)C(=O)Cn1nc(Cc2cccnc2)c2ccccc2c1=O	·	·	·	·	-72*	·
Cc1cc2nc(-c3ccc(Cl)cc3)cc(C(F)(F)F)n2n1	·	·	·	·	3	·
C=CCn1c(SCC(=O)Nc2ccc(OC)cc2)nnc1-c1cnccn1	-1	17%	?	-5	8	13%
Cc1ccccc1NC(=O)Cn1c(=O)n(Cc2ccc3c(c2)OCO3)c(=O)c2oc3ccccc3c21	·	·	·	·	-16	·
CC(NC(=O)c1ccco1)C(=O)N1CCN(c2cccc(Cl)c2)CC1 (stereo not drawn)	·	-4%	14%	·	-27	11%
CCOC(=O)C1=C(c2ccccc2)c2cc(OC)ccc2OC1C(=O)OCC (stereo not drawn)	9	·	·	i	·	·
Cc1cc(-c2ccn[nH]2)c(C)s1	-2	13%	?	5	9	?
CCOc1ccc(C(=O)Nc2ccc(NC(=O)c3ccccc3)c(C)c2)cc1[N+](=O)[O-]	-1	?	0.21µM*	-5	-11	12%
Cc1ccc(Cn2c(CO)cnc2SCc2cccc(F)c2)cc1	·	·	·	·	-11	·
CNC(=O)C(=O)N/N=C/c1cccnc1	13	23%	?	18	3	24%
COc1ccc(-c2noc(CSc3nc(N)cc(=O)[nH]3)n2)cc1OC	·	·	·	·	71	·
O=C(NNC(=O)c1ccccc1[N+](=O)[O-])c1ccccc1[N+](=O)[O-]	1	24%	7.4µM*	-10	0	10%
CCN(CC)CCN(Cc1cc2cc(C)ccc2[nH]c1=O)C(=S)NCc1ccco1	6	?	?	-2	?	6.6µM*
CC(C)OC(=O)CC(=O)CSc1nc2c(cc1C#N)CCCCC2	52*	19%	80%	72*	105	49%
COc1ccc(/C=N/NC(=S)Nc2ccccc2)cc1	55*	20%	193%	75*	-8	?
CC(=O)C1=C(C)NC(SCC(=O)c2ccc(Cl)c(Cl)c2)=C(C#N)C1c1ccco1 (stereo not drawn)	10	?	-112%	14	20	1.2µM*
O=C(COc1coc(CN2CCN(Cc3ccccc3)CC2)cc1=O)Nc1ccccc1	·	?	-20%	·	-22	-9%
O=C(c1ccco1)N1CCN(c2ccc(Cl)c(Cl)c2)CC1	·	-6%	·	·	-6	·
Nc1nnnn1CC(=O)N/N=C/C=C/c1ccccc1	-2	3%	1%	24	13	9%
Cc1ccc(C)c(NC(=O)c2cc3ccccc3o2)c1	51*	-11%	?	75*	89	134%

Compound activity from PubChem.
